The source of these data is the supplement of paper PMC11001985.

A number with no mark means an inactive call.

Chain of UniProt P08069 (P08069 whole entry, looked up): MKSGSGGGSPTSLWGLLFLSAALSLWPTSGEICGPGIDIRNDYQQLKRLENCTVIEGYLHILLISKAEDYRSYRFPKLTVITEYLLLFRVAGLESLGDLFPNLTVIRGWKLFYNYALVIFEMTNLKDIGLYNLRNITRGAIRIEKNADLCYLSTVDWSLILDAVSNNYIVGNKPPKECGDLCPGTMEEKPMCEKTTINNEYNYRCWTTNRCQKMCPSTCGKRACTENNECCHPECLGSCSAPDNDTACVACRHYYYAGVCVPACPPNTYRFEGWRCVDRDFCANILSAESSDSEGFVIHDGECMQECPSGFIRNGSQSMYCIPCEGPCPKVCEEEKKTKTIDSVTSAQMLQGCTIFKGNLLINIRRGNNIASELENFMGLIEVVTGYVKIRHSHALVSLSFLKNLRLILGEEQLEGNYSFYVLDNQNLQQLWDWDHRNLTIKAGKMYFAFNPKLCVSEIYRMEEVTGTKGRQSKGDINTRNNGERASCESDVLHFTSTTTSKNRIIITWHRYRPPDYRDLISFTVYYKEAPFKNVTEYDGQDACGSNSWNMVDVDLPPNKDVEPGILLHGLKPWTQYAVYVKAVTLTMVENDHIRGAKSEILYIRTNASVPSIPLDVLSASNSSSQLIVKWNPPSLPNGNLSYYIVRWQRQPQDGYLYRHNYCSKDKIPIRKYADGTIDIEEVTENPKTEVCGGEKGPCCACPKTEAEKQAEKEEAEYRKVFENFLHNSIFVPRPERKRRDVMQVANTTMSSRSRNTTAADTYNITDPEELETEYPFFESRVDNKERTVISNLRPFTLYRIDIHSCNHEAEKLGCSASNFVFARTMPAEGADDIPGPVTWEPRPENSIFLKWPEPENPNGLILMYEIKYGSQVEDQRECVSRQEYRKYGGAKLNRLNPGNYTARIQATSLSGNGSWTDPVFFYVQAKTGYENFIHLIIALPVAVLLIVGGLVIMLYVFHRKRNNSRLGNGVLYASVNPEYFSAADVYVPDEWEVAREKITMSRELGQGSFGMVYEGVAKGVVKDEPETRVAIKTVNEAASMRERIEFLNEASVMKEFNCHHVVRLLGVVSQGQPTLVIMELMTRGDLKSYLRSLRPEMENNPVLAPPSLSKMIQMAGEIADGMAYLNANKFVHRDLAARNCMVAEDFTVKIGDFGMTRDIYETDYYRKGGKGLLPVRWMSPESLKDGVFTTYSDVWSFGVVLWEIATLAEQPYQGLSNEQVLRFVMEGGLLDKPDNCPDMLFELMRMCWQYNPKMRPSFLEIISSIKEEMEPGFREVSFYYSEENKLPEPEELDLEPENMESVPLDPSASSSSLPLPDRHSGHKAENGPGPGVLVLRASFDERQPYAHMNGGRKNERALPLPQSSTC
Chain of UniProt P05783 (P05783 whole entry): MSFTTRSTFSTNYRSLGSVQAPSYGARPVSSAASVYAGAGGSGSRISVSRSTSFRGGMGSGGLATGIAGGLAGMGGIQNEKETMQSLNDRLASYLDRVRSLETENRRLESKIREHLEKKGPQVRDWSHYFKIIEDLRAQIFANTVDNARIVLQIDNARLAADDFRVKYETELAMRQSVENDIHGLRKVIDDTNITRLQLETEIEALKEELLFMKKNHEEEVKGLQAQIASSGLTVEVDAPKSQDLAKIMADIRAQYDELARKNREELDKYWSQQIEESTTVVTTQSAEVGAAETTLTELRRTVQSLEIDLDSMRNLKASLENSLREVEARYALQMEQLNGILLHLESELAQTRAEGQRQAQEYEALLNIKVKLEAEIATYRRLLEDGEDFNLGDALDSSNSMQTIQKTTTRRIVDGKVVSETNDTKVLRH
Chain of UniProt P21589 (P21589 whole entry): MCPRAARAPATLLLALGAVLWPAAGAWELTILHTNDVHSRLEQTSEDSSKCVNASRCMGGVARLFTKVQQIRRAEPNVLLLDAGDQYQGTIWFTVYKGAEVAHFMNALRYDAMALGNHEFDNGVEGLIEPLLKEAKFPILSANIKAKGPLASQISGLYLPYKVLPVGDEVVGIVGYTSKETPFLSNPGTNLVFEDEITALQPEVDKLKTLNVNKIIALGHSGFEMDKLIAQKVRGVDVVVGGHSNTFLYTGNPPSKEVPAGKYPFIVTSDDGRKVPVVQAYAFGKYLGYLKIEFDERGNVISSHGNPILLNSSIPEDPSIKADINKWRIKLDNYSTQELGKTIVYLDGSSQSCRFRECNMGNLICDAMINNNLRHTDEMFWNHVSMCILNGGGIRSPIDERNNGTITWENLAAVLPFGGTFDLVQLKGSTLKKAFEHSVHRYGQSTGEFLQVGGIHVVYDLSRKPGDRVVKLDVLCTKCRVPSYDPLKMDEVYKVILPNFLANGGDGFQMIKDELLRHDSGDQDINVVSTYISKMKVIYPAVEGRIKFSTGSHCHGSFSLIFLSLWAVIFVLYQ
Chain of UniProt Q13332 (Q13332 whole entry): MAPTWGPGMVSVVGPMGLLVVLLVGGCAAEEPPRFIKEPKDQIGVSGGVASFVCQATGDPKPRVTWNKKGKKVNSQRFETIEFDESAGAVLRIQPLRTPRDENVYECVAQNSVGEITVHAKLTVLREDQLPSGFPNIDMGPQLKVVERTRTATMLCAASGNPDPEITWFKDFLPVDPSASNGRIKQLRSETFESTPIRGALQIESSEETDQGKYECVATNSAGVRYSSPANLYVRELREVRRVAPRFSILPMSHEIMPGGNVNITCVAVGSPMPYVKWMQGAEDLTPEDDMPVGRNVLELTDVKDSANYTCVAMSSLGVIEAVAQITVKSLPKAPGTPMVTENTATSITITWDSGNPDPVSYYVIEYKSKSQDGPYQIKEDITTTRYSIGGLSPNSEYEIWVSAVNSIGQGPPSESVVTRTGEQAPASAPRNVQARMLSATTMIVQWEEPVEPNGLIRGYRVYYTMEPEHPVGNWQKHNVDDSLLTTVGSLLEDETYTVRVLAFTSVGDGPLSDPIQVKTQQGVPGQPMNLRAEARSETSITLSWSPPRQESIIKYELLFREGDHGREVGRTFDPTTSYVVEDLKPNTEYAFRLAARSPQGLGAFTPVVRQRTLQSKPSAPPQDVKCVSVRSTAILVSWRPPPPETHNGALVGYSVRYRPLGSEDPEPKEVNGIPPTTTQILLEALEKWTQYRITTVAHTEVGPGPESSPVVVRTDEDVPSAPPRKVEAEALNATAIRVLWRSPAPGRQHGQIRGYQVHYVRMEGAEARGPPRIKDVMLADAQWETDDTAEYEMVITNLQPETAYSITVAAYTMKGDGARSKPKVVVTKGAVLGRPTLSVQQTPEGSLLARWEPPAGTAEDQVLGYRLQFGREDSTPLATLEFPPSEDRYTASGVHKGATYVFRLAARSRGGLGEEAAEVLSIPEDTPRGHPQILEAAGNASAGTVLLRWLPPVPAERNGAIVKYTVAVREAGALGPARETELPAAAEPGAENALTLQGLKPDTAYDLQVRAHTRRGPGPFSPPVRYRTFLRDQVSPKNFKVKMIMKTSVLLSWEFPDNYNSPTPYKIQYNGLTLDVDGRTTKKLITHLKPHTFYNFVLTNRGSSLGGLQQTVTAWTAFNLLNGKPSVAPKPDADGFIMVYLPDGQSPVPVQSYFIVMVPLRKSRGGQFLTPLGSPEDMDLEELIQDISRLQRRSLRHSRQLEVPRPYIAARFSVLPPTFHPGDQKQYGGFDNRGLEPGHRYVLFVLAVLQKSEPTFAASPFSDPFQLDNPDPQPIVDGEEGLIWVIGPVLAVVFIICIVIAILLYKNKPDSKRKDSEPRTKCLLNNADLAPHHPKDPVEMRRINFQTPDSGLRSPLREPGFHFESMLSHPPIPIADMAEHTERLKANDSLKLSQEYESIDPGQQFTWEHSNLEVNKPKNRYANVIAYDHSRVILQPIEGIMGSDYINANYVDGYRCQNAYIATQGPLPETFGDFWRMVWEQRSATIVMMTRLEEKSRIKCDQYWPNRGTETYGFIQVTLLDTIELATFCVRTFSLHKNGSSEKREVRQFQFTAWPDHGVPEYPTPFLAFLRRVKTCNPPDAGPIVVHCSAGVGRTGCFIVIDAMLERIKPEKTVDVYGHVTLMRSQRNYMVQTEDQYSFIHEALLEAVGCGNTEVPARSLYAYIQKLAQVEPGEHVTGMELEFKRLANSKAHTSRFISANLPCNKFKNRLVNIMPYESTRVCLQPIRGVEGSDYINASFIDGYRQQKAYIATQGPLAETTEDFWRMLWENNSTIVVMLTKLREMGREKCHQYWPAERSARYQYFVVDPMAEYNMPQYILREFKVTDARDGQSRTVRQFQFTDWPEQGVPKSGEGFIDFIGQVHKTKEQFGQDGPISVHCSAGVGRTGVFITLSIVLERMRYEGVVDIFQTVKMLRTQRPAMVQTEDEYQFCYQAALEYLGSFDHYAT
Chain of UniProt P15311 (P15311 whole entry): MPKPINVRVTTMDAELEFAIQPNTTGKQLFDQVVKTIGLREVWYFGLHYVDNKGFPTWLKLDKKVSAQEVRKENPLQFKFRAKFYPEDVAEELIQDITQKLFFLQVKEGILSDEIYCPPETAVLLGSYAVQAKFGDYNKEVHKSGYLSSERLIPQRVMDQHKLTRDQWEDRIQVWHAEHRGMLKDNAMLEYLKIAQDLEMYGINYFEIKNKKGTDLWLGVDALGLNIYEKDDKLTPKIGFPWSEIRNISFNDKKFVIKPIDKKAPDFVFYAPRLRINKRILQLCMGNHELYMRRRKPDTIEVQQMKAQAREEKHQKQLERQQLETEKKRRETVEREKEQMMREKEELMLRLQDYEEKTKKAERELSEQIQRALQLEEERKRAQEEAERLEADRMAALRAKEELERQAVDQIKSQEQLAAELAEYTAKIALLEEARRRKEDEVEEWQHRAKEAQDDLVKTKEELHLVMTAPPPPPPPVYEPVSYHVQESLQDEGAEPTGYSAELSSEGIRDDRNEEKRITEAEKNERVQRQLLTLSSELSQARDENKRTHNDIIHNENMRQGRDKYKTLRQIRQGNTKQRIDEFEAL

Compound in this test: C#CCNC(=O)CCSSCCC(=O)NCCc1ccc(C=O)c(C=O)c1
Description: lysine labeling ratio R10:1 (500 µM / 50 µM probe), SILAC-ABPP in living cells; higher = lower intrinsic lysine reactivity toward the probe, active = 2 or less. To be noted: HeLa; probe concentrations 500 vs 50 µM. On the procedure:
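Living HeLa cells (SILAC light/heavy) in PBS at room temperature were labeled with 50 µM versus 500 µM of the lysine-reactive, reductant-cleavable probe OPA-S-S-alkyne (SILAC labeling time not stated). Probe-modified peptides were CuAAC-biotinylated, captured on neutravidin and eluted with DTT/IAA, then quantified by LC-MS/MS. R = median peptide ratio per lysine (500/50 µM), combined over 3 forward and 3 reverse SILAC replicates. Ratios are capped at 20; R < 2 = hyper-reactive.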
For “ITGAV (lysine site: K134) (UniProt P06756)”, the “lysine labeling ratio R10:1” value was 2.96.

As to UniProt Q68BL7 (lysine site: K168), the “lysine labeling ratio R10:1” value is 1.12 (active).

Consider UniProt Q8WXI7 (lysine site: K13072), for which the “lysine labeling ratio R10:1” value was 11.1.

Turning to “KRT18 (lysine site: K187) (UniProt P05783)”, the “lysine labeling ratio R10:1” value was 3.47.

On to “ANXA3 (lysine site: K184) (UniProt P12429)”, for which the “lysine labeling ratio R10:1” value is 1.13 (active).

For “ITGB1 (lysine site: K107) (UniProt P05556)”, the “lysine labeling ratio R10:1” value was 1.41 (active).

Consider “PTPRS (lysine site: K144) (UniProt Q13332)”, for which the “lysine labeling ratio R10:1” value was 1.57 (active).

For “CALD1 (lysine site: K577) (UniProt Q05682)”, the “lysine labeling ratio R10:1” value is 1.1 (active).

Take “EGFR (lysine site: K487) (UniProt P00533)”: the “lysine labeling ratio R10:1” value is 1.61 (active).

“IMPDH2 (lysine site: K511) (UniProt P12268)”: the “lysine labeling ratio R10:1” value was 3.35.

On to UniProt P21589 (lysine site: K232), for which the “lysine labeling ratio R10:1” value is 1.92 (active).

For “COL5A1 (lysine site: K164) (UniProt P20908)”, the “lysine labeling ratio R10:1” value was 3.25.

For the target “HSPA5 (lysine site: K353) (UniProt P11021)”, the “lysine labeling ratio R10:1” value is 3.4.

“DDX3X (lysine site: K118) (UniProt O00571)”: the “lysine labeling ratio R10:1” value was 4.1.

Take “FAS (lysine site: K126) (UniProt P25445)”: the “lysine labeling ratio R10:1” value is 2.16.

“ITGA6 (lysine site: K953) (UniProt P23229)”: the “lysine labeling ratio R10:1” value is 3.1.

As to “NOTCH2 (lysine site: K1353) (UniProt Q04721)”, the “lysine labeling ratio R10:1” value is 7.44.

In the case of “EZR (lysine site: K162) (UniProt P15311)”, the “lysine labeling ratio R10:1” value was 0.7 (active).

As for UniProt Q9BZM4 (lysine site: K148), the “lysine labeling ratio R10:1” value is 2.1.

Regarding “SURF4 (lysine site: K22) (UniProt O15260)”, the “lysine labeling ratio R10:1” value was 3.81.

With “CCT2 (lysine site: K441) (UniProt P78371)”, the “lysine labeling ratio R10:1” value is 1.98 (active).

On to “IGF1R (lysine site: K665) (UniProt P08069)”, for which the “lysine labeling ratio R10:1” value is 1.28 (active).

As for “TALDO1 (lysine site: K321) (UniProt P37837)”, the “lysine labeling ratio R10:1” value is 0.79 (active).

Regarding “PDIA3 (lysine site: K130) (UniProt P30101)”, the “lysine labeling ratio R10:1” value was 3.07.

As to “KRT18 (lysine site: K118) (UniProt P05783)”, the “lysine labeling ratio R10:1” value is 6.22.

As for “ACTBL2 (lysine site: K114) (UniProt Q562R1)”, the “lysine labeling ratio R10:1” value was 1.15 (active).

On to “CYB5R3 (lysine site: K164) (UniProt P00387)”, for which the “lysine labeling ratio R10:1” value was 1.79 (active).

Consider “LAMB2 (lysine site: K1720) (UniProt P55268)”, for which the “lysine labeling ratio R10:1” value is 5.02.

Turning to “APP (lysine site: K522) (UniProt P05067)”, the “lysine labeling ratio R10:1” value is 5.65.

Regarding UniProt O95980 (lysine site: K230), the “lysine labeling ratio R10:1” value is 1.91 (active).

In the case of “APOB (lysine site: K1642) (UniProt P04114)”, the “lysine labeling ratio R10:1” value was 2.17.

Turning to “RPL14 (lysine site: K85) (UniProt P50914)”, the “lysine labeling ratio R10:1” value was 1.23 (active).

For the target “HNRNPU (lysine site: K565) (UniProt Q00839)”, the “lysine labeling ratio R10:1” value was 3.39.

As to “LRP1 (lysine site: K3988) (UniProt Q07954)”, the “lysine labeling ratio R10:1” value was 4.67.

For “CCT8 (lysine site: K400) (UniProt P50990)”, the “lysine labeling ratio R10:1” value is 4.01.

For the target “IGF1R (lysine site: K667) (UniProt P08069)”, the “lysine labeling ratio R10:1” value was 1.28 (active).

For the target “CEP250 (lysine site: K1048) (UniProt Q9BV73)”, the “lysine labeling ratio R10:1” value was 7.19.

Consider “FLOT1 (lysine site: K246) (UniProt O75955)”, for which the “lysine labeling ratio R10:1” value was 2.54.

As to “ACSL3 (lysine site: K679) (UniProt O95573)”, the “lysine labeling ratio R10:1” value was 2.71.

As to UniProt P21589 (lysine site: K478), the “lysine labeling ratio R10:1” value was 1.17 (active).
